# Assay results as given in PubChem BioAssay (Tox21).
# Results filed as inconclusive are left out. A number with no mark means an inactive call. Calls follow the shape of the dose curve; as a rule, active = well fitted cell-killing curve with a large enough effect in the repeat runs; inconclusive = weak or mixed curves, or effect the other way; inactive = flat fitted curve, though single readings scatter.
# Assay: Caspase-3/7 induction in HepG2 cells by small molecules, qHTS cell viability counter screen (AID 1346981); also: nearly all actives have a fitted effect of over 30% in size
# Conditions: CellTiter-Fluor fluorescence, 17 h; series mostly up to 92.4 µM; activity change, negative = cytotoxicity: at the top concentration
# From the text: U.S. Tox21 Program National Center for Advancing Translational Sciences [NCATS] NIH Chemical Genomics Center [NCGC] U.S. Environmental Protection Agency [EPA] National Institutes of Environmental Health Sciences [NIEHS] National Toxicology Program [NTP] U.S. Food and Drug Administration [FDA] Tox21 Assay Overview: Apoptosis is a process of programmed cell death and plays a central role in the development of multicellular organisms. It is a highly regulated process and induces cell death by activating caspases, which are the members of cysteine aspartic acid-specific protease (caspase) family. Caspases involved in apoptosis are classified by their mechanism of action as initiator caspases (caspase-2, -8, -9 and -10) and executioner caspases (caspase-3, -6, and -7). Inhibition of apoptosis results in number of cancers, autoimmune diseases, inflammatory diseases and viral infection. To identify small molecule compounds that induce apoptosis, a homogeneous, luminescent Caspase-Glo 3/7 assay was used. Wild type HepG2 cells were used to screen Tox21 libraries for identifying caspase-3/7 activity inducers. Also cytotoxicity of the compounds was tested in parallel by measuring the cell viability using CellTiter-Fluor assay system in the same wells.
# Tox21 Assay Protocol Summary: HepG2 cells were dispensed at 2,000 per well in 5uL of culture medium into white solid bottom 1536-well plates (Corning Life Sciences, Corning, NY) using a Multidrop Combi (Thermo Scientific, Waltham, MA) dispenser. The assay plates were incubated at 37 C and 5% CO2 for 5hr, and then 23nL of compounds dissolved in DMSO and positive control were transferred using a Pintool station ([…], San Diego, CA). The assay plates were incubated at 37C and 5% CO2 for 17hr. For cytotoxicity read, after 16hr incubation at 37C, 1uL CellTiter-Fluor reagent (Promega Corporation, Madison, WI) was added to each well of the assay plates using Flying Reagent Dispenser (FRD, Aurora Discovery, San Diego, CA). After 1hr incubation at 37C and 5% CO2, the fluorescence signal was quantified using a ViewLux plate reader (PerkinElmer, Shelton, CT).
# % is scaled to controls: 0 for no effect and ±100 for the full control effect.
row,SMILES,"activity change, negative = cytotoxicity"
1,Nc1ccc(S(=O)(=O)Nc2ccc(Cl)nn2)cc1,-0.654% [at 42.5 µM]
2,Nc1nnc(-c2cccc(Cl)c2Cl)c(N)n1,0.766% [at 42.5 µM]
3,Cc1ccc(S(=O)(=O)O)c(C)c1,12.9%
4,C=C(C)C(=O)OCC(C)(C)COC(=O)C(=C)C,0.738%
5,CCCC/C=C/C=C\C=O,0.298%
6,CC(=O)Nc1cccc(C)c1,7.2%
7,CCc1ccc(C=O)cc1,6.67%
8,C=C(C)C(=O)OCCNC(C)(C)C,0.132%
9,CCCC/C=C\CCCCCCCCCC=O,4.04%
10,COc1ccc(-c2cc(=O)c3c(O)cc(O[C@@H]4O[C@H](CO[C@@H]5O[C@@H](C)[C@H](O)[C@@H](O)[C@H]5O)[C@@H](O)[C@H](O)[C@H]4O)cc3o2)cc1O,-1.98% [at 42.5 µM]
11,O=C(O)c1ccc(Cl)cc1Cl,4.77%
12,C=Cc1ccccn1,-0.85%
13,CC(C)NCC(O)COc1cccc2[nH]ccc12 (stereo not given),2.12% [at 42.5 µM]
14,CCCOC(=O)C(C)O (stereo not given),9.87%
15,C=COCCOCCOCCOC=C,-0.264%
16,CC[C@H](C)C(=O)O[C@H]1C[C@H](O)C=C2C=C[C@H](C)[C@H](CC[C@@H](O)C[C@@H](O)CC(=O)O)[C@H]21,0.623%
17,CCN(C)C(=O)Oc1cccc([C@H](C)N(C)C)c1,2.89% [at 42.5 µM]
18,CCOc1cc(NC(C)=O)ccc1C(=O)OC,1.49% [at 42.5 µM]
19,FC(F)(F)c1ccccc1-n1ccnc1,-3.93% [at 42.5 µM]
20,CCCCN,3.82% [at 42.5 µM]

row,SMILES,"activity change, negative = cytotoxicity"
1,CC(C)C(=O)OCCc1ccccc1,1.02%
2,COc1cc(N)ccc1C,0.57%
3,CC(C)C[C@H](NC(=O)CNC(=O)[C@H](Cc1ccc(O)cc1)NC(=O)[C@H](CO)NC(=O)[C@H](Cc1c[nH]c2ccccc12)NC(=O)[C@H](Cc1cnc[nH]1)NC(=O)[C@@H]1CCC(=O)N1)C(=O)N[C@@H](CCCN=C(N)N)C(=O)N1CCC[C@H]1C(=O)NCC(N)=O (stereo in doubt),0.483% [at 42.5 µM]
4,CC(C)OC(=O)CCCCC(=O)OC(C)C,2.29%
5,CCOC(=O)CC(=O)c1ccccc1,-1.09%
6,Cc1nc2n(c(=O)c1CCN1CCC(c3noc4cc(F)ccc34)CC1)CCC[C@H]2O,0.92% [at 19 µM]
7,NCCN1CCOCC1,0.443%
8,OCCC(F)(F)C(F)(F)C(F)(F)C(F)(F)C(F)(F)C(F)(F)C(F)(F)C(F)(F)F,0.148%
9,O=C1c2cccc3c2[C@H](CCC3)CN1[C@@H]1CN2CCC1CC2,-9.32% [at 42.5 µM]
10,C[Si](C)=O,6.01% [at 8.39 µM]
11,CC(C)(C)NC(N)=O,3.18%
12,NS(=O)(=O)c1ccc(NC(=O)CCC(=O)O)cc1,0.117% [at 42.5 µM]
13,N[C@@H](CCC(=O)N[C@@H](CS)C(=O)NCC(=O)O)C(=O)O,-0.0408% [at 19 µM]
14,O=C(OCC(COC(=O)c1cccnc1)(COC(=O)c1cccnc1)COC(=O)c1cccnc1)c1cccnc1,0.993% [at 42.5 µM]
15,CCCCCCCCC(=O)Cl,5.35%
16,C[C@H](CCC(=O)O)[C@H]1CC[C@H]2[C@@H]3C(=O)C[C@@H]4CC(=O)CC[C@]4(C)[C@H]3CC(=O)[C@]12C,0.498% [at 42.5 µM]
17,CC(=O)NCc1c(I)c(NC(C)=O)c(I)c(C(=O)O)c1I,8.96% [at 42.5 µM]
18,Brc1ccc(-c2ccccc2)cc1,-0.0125%
19,CCN(CC)CC(=O)Nc1c(C)cccc1C,0.21% [at 42.5 µM]
20,CCCCCCCCOS(=O)(=O)O,4.54%
